# In ChEMBL document CHEMBL4513216, “Probing the Open Global Health Chemical Diversity Library for Multistage-Active Starting Points for Next-Generation Antimalarials” (ACS Infect Dis, 2020):
# About 8,600 (12%) of roughly 69,000 compounds showed an effect of 50% or more. Shown is part of a subset that was picked to be rich in strong results.
# System: Plasmodium berghei
# Assay: Screen against P. berghei liver stage (PbLuc), transformed with Luciferase, at 10uM
# Format: functional, HepG2
# Details: tested at 10 uM
row,SMILES,INHIBITION
1,CCCS(=O)(=O)NCC(C)(O)c1ccsc1 (centres undefined),20.9%
2,CCOC(=O)CN1CC(c2nc(-c3ccsc3)no2)C1,9.96%
3,COCCN1CCC(c2nc3ccc(NC(C)C)cn3n2)CC1,19.5%
4,Cc1nn(C)c(Cl)c1C1CCCN1C(=O)c1cccc(C#N)c1 (centres undefined),-38.7%
5,O=c1[nH]c(CN2CCCC(Cn3cncn3)C2)nc2ccccc12 (centres undefined),21.01%
6,CCCNC(=O)CCNC(=O)N1CCc2c(F)ccc(F)c2C1,71.7%
7,Cc1nc(S(=O)(=O)N2CCSC3(CCCCC3)C2)cn1C,-12.1%
8,O=C(c1ccc(C2CCNC2)cc1)N1CCC(N2CCC(O)CC2)CC1 (centres undefined),-8%
9,O=C(O)COc1ccc(CN2CCCC(Cc3cccnc3)C2)cc1 (centres undefined),1.62%
10,C/C=C(\C)CN1C[C@H](NC(=O)c2cnc(O)cn2)C[C@H]1C(=O)NCC,-7.17%
11,CNC(=O)[C@@H]1C[C@@H]2CCN(Cc3ccoc3)C[C@H]2O1,30.3%
12,Cc1cc(-c2nnn(CCNS(C)(=O)=O)n2)ccc1F,31.8%
13,Cc1cc(CN2CC[C@H]3OCC[C@@]3(C(=O)NCc3ccco3)C2)no1,-0.813%
14,CC(C)CC(=O)N1CC(=O)c2sc(NC3CCCCC3)nc2C1,10%
15,CCCn1ncc(CN(CCN(C)C)Cc2ccsc2)c1C,57.5%
16,CCn1nc(C)c(CCNC(=O)c2cccc(NCC(=O)O)c2)c1C,22.3%
17,O=C(c1ccncc1)N1CCC(Cc2cnc3[nH]ccc3c2)CC1,33.7%
18,CC1c2ncc(Cn3cncn3)n2CCN1C(=O)c1ccccn1 (centres undefined),60.9%
19,COc1cccc(CNC(=O)CCC2=Nc3ccccc3S(=O)(=O)N2)c1,57%
20,COCCC(=O)N1CCC2(CCN(Cc3cccc(F)c3)CC2)CC1,45.1%
21,Cc1nn(C)c(Cl)c1C1CCCN1CC(=O)NC1CCCCC1 (centres undefined),14.7%
22,CO[C@@H]1CCN(Cc2ccoc2)[C@H]1Cc1ccccc1,29.5%

row,SMILES,INHIBITION
1,CCS(=O)(=O)N1CCCC2(CCCN2Cc2cccc(Cl)c2)C1 (centres undefined),-14.3%
2,CCc1cnc(COc2ccc(OC3CCCCNC3=O)cc2)o1 (centres undefined),78.4%
3,COC(=O)C(C)N(Cc1cc(C)on1)C1CC1 (centres undefined),52.2%
4,O=C(Nc1ccccc1-c1cccs1)N1CCOCC1,-11.6%
5,NCCO[C@H]1C[C@@H](O)C12CCN(C(=O)CCOc1ccccc1)CC2,5.67%
6,CCc1cc(N[C@H](C(N)=O)C(C)C)n2nc(C)c(C)c2n1,16.3%
7,O=C(NCCNC1CCCCC1)c1cccs1,-2.11%
8,CN(C)c1ncccc1CNc1cc(N2CCCC2CO)ncn1 (centres undefined),26.4%
9,Cn1ncc2c1NC(=O)CC2c1cc(Cl)ccc1F (centres undefined),8.49%
10,COc1ccc(CN2CCc3nc(C4CCCCN4C)ncc3C2)cc1 (centres undefined),42.6%
11,Cn1cnc2c1CCN(Cc1c(Cl)ccc3cccnc13)C2,-20.8%
12,Cc1cnn(C2CN(CC(=O)N(C)Cc3ccc(C)o3)C2)c1,34%
13,CN(C)[C@@H]1CCN(C(=O)NC2CCCC2)[C@H]1Cc1ccncc1,23.3%
14,Cn1cnc2ccc(NC(=O)CCCn3cccn3)cc2c1=O,2.84%
15,CCc1ncnc2c1CCN(Cc1cccs1)CC2,13.7%
16,CCc1ccccc1C(=O)N1CCCC1CC(=O)c1cnn(C)c1 (centres undefined),30.6%
17,CCS(=O)(=O)NC(CCSC)C(=O)Nc1cc(F)ccc1C (centres undefined),67.1%
18,CN(C)CCCC(=O)NC1CC(C)(C)Cc2nc(C(C)(C)C)ncc21 (centres undefined),22%
19,CCC(c1nc(C(C)C)nn1-c1ccncc1C)n1cccn1 (centres undefined),57.2%
20,CNC(=O)N(Cc1c(F)cccc1F)C1CCCC1,16.1%
21,CNC(=O)c1cc2c(nc1NCC(C)C)CCN(CCOC)CC2,21.1%
22,CCN(CC)CC(=O)NCCc1csc(N2CCCC2)n1,9.48%

row,SMILES,INHIBITION
1,Cn1ccc(C(=O)NCc2ccc(CN3CCCCC3)cc2)cc1=O,-19.9%
2,Cc1nc(N2CCN(C(=O)C3CCCC3)CC2)c2c(n1)c(C)nn2C,35.8%
3,Cn1cnc(CNC(=O)c2ccccc2-n2cc(CN)cn2)c1,-5.71%
4,CCc1cccc2cc(CN)c(=O)[nH]c12,10.365%
5,CC(=O)N1CC(C(=O)Nc2cccc(OC(F)F)c2)C1,26%
6,CC(C)C(=O)N1CCC(Cc2nccnc2Nc2ccccn2)CC1,23.4%
7,COCC(=O)NC[C@]12COC[C@H]1CN(Cc1ccc3c(c1)OCO3)C2,0.453%
8,CC(C)CS(=O)(=O)N1CCC2(CC1)CCn1c(-c3cnn(C)c3)cnc12,5.41%
9,CCCN(Cc1ccc(OC)nc1)Cc1ccccc1OC,37.8%
10,CCCn1ccnc1-c1nccn1CCN(C)C,34.1%
11,CN(C(=O)Nc1cccnc1)C1CCN(c2ccc(Cl)cc2)CC1,60.4%
12,COc1ccc(C(=O)N2CCCC2c2noc(C(C)C)n2)nn1 (centres undefined),12.255%
13,O=S(=O)(Cc1ccccc1)c1nnc(N2CCCC2)s1,53.8%
14,CN1CCN(Cc2cn3c(n2)CN(Cc2ccccn2)CC3)CC1,24.9%
15,Cc1cc(C(=O)Nc2cc(C3CC3)n[nH]2)c2c(C)nn(C)c2n1,0.991%
16,CC1(c2ncc(CN3CCN(c4ccccn4)CC3)cn2)CCCCO1 (centres undefined),-16.85%
17,CN(C)c1ncc(-c2ccc(F)cc2)c(C2CNCCO2)n1 (centres undefined),15.1%
18,Cc1cc(NC(=O)CN2CCCC2c2noc(C(C)C)n2)on1 (centres undefined),-7.31%
19,Cc1cc(N2CCOC(c3ccc(C(N)=O)cn3)C2)ncn1 (centres undefined),36.9%
20,CCCc1n[nH]c(C2CN(C(=O)c3ccc4c(c3)COC4)CCO2)n1 (centres undefined),15.5%
21,O=C(c1ccco1)N1CCCC2(C1)CN(c1nncs1)CCO2 (centres undefined),45.7%
22,CCN(C(=O)c1ccc2nnc(C3CCN(C(C)=O)C3)n2c1)C(C)C (centres undefined),50.3%

row,SMILES,INHIBITION
1,O=C(NCCCOc1cccnc1)c1cn(Cc2ccccc2F)nn1,12.9%
2,O=C(CC1CC2(CCN(CC3CC3)CC2)c2ccccc21)NC1CCC1 (centres undefined),34.4%
3,Cc1cn[nH]c1C1COCCN1C(=O)c1cc(F)ccc1F (centres undefined),22.8%
4,Fc1ccc(NCc2ncc[nH]2)cc1Br,58.1%
5,Cc1c(C2CCCN(C(=O)c3ccncc3)C2)n2c(nc1=O)CCC2 (centres undefined),20.8%
6,CCN1CCN(S(=O)(=O)N2CCc3ccccc3C2)[C@H]2CS(=O)(=O)C[C@H]21,-40.4%
7,CNc1[nH]nc(N)c1NC(=O)c1ccccc1,17.6%
8,c1cnc(N2CCN(CCn3ccnc3-c3c[nH]cn3)CC2)nc1,14.5%
9,CN(Cc1ccc(N2CCOCC2)cc1)C(=O)Cn1cccnc1=O,7.08%
10,CCOc1cccc(NC(=O)c2cnc(C)cn2)n1,-24.5%
11,CN1CCc2nc(C3CCCCN3Cc3ccccc3Cl)ncc2C1 (centres undefined),13.5%
12,Cn1nnnc1SCC1COc2ccccc2O1 (centres undefined),35.2%
13,Cc1ccc(Oc2cc(F)ccc2O[C@@H]2CCC[C@@H](N)[C@H]2O)cc1,94.1%
14,O=C(NCc1ccncc1)Nc1cc(C(F)(F)F)c[nH]c1=O,11.083%
15,CC1(C)CC1(C(=O)N1CC(c2cccnc2)C1)c1ccc(F)cc1 (centres undefined),21.2%
16,CCOc1cc(CNC(=O)c2cnn(CC)c2C(F)(F)F)ccn1,70.4%
17,Cc1cc(F)ccc1N1CCCC(NC(=O)CCCn2ccnc2)C1 (centres undefined),70.1%
18,CC(NC1CCN(CCc2ccncc2)CC1)c1cnn(C(C)C)c1 (centres undefined),37.9%
19,N#Cc1ccc(OCCn2cccn2)cc1,15.7%
20,COCCC(=O)N1CCN(CC2CC2)c2ncccc2C1,55.7%
21,Cc1cc(C)n(CC2CN(Cc3cccc(C#N)c3)CCO2)n1 (centres undefined),-8.11%
22,Cc1nccn1C1CCCN(C(=O)CCNc2ncccn2)C1 (centres undefined),5.03%

row,SMILES,INHIBITION
1,CCCC1(CO)CCCN(Cc2ncccn2)C1 (centres undefined),-36.5%
2,CCOc1ncccc1C(=O)N(C)C1CCN(c2ccccn2)CC1,15.6%
3,CCc1ccc(C(=O)N2CCCC2c2c(C)nn(C)c2OC)o1 (centres undefined),-11.2%
4,c1ccc(OCCN2CCC(c3nnc(-c4cccnc4)o3)CC2)cc1,20.8%
5,Cc1ccc(-c2nn(C)c(C(=O)O)c2Br)cc1,62.8%
6,COc1ccc(CCn2cnc(C#N)n2)cc1,-7.46%
7,O=C(C[S+]([O-])Cc1cccc(C(F)(F)F)c1)NC1CCCC1 (centres undefined),21.9%
8,Fc1ccc(CN2CCO[C@H]3[C@H](OCc4ccncc4)CC[C@@H]32)cc1,92.8%
9,O=C(N1CCOCC1)[C@@]12CCO[C@@H]1CCN(CC1CCC1)C2,22.2%
10,c1cc(CN2CCC3(CCOCC3COCC3CC3)CC2)co1 (centres undefined),38.3%
11,CC(C)Cc1cc(C(=O)N2CCC[C@H]2C(=O)N2CCOCC2)on1,68%
12,Cc1cc(CNc2ccccc2Cl)no1,-38.9%
13,CC(=O)N1CCC2(C1)CN(C(=O)C1CCOC1)C2 (centres undefined),9.97%
14,Cc1nccn1-c1cc(CNC(=O)NCC2CCCO2)ccn1 (centres undefined),-2.33%
15,CN1C(=O)CC(c2cnn(C)c2)C12CCN(C(=O)c1cccn1C)CC2 (centres undefined),26.4%
16,CCn1ccnc1C1CCN(Cc2cccc(Cl)c2)CC1,60.1%
17,Cc1cccc(C(C)NCC2CCS(=O)(=O)CC2)c1 (centres undefined),64.4%
18,CCc1cccc(N2CCC(NC(=O)C3CCC3)CC2)c1,64.7%
19,CC(O)CN1CCC(CNCc2cccc(C(=O)N(C)C)c2)CC1 (centres undefined),-38.7%
20,CCN1CCN(C(=O)COCc2nc(-c3ccncc3)no2)CC1,-2.92%
21,Cc1noc([C@@]23CCO[C@@H]2CCN(C(=O)c2c(C)noc2C)C3)n1,28.2%
